Results filed as inconclusive are left out. Active and inactive are the calls of the source. Rule for the calls, unless noted: active = hit-call score of the fitted dose curve at least 0.9, where 1 is the maximum; inconclusive = response in the unintended direction; inactive = score below 0.9.

Test [1] is described as follows: CEETOX_H295R_MTT_cell_viability: Viability Assessment in the CeeTox HT-H295R MTT Assay (AID 2283718; active = hit-call score of the fitted dose curve at least 0.9, where 1 is the maximum; inactive = score below 0.9). The gist of the method: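 H295R cells prestimulated 48 h with 10 uM forskolin, then exposed 48 h to test chemical (0.1% DMSO final). Viability by MTT (0.5 mg/ml, 4 h, 37 C), absorbance 570/650 nm; percent change versus DMSO, bidirectional fit.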
Test [2] in a line: Tanguay_ZF_120hpf_ActivityScore_legacy: (Legacy) Oregon State University Tanguay Lab 120 Hour Post-fertilization zebrafish Assay Score for Activity (AID 2283742).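 For AC50: static exposure from 6 hpf until 120 hpf at 28 °C.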 The gist of the method: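 Tropical 5D wild-type zebrafish embryos, dechorionated with pronase at 4 hpf, were exposed singly from 6 hpf to 120 hpf statically at 28C in 0.64% DMSO. Malformations and mortality were scored as binary by brightfield, with the activity score combining 18 morphology components.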

Test [3] has as its target Luciferin 4-monooxygenase (Photinus pyralis) (UniProt P08659). The test can be described thus: CCTE_Simmons_QuantiLum_inhib_2: CCTE's Firefly Luciferase Inhibition Assay, Simmons Lab (AID 2283767).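 For AC50: potency for inhibitors that lower luciferase luminescence relative to DMSO.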 The gist of the method:
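Cell-free recombinant firefly luciferase (5 ng/well) in 200mM potassium phosphate with 1 mg/ml BSA, 30 min at 37C with 8 concentrations from 5 nM to 87.5 uM [final], 0.5% DMSO. Luminescence read after D-luciferin (150uM)/dATP (147uM) reagent injection, pH 7.8; triplicates.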

The nature of test [4]: ACEA_AR_agonist_AUC_viability: ACEA Biosciences xCELLigence Real-Time Cell Analysis on Androgen Receptor Agonism for Viability (AID 2283775).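 For AC50: viability read 80 hours after compound addition.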 The essentials: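 Real-time impedance tracking of 22Rv1 growth, readings every 5 min for 5 h then hourly; area-under-curve viability endpoint at 80 hours, relative to DMSO. Compounds at eight concentrations, 1:4 steps, top 100 uM, n = 2.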

Test [5] can be described thus: ACEA_AR_antagonist_AUC_viability: ACEA Biosciences xCELLigence Real-Time Cell Analysis on Androgen Receptor Antagonism for Viability (AID 2283776).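 Note: 22Rv1 human prostate cancer cells growing on impedance electrode plates; hits lower the growth signal relative to DMSO meaning cytotoxicity.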 The gist of the method:
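Real-time electrical impedance tracks 22Rv1 proliferation after continuous compound exposure (top 100 uM final, 1:4 steps, 8 concentrations). The 80 h area-under-curve serves as the cytotoxicity readout relative to DMSO.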

The nature of test [6]: STM_H9_OrnCyssISnorm_ratio: Stemina devTOX quickPredict H9 human embryonic stem cell (hESC)-based Assay for Ornithine (ORN):Cystine (CYSS) Ratio (AID 2283714). The gist of the method:
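Undifferentiated H9 hESCs were exposed to compound for 72h with media and chemical replaced every 24h. Final 24-h conditioned media were deproteinized and analysed by UPLC-HRMS. ORN and CYSS peak areas were normalized to C13 internal standards and the ratio taken versus 0.1% DMSO.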

Test [7] relates to zebrafish Androgen Receptor (AR), gene 100005148. Briefly: ATG_zfAR_XSP1: Attagene TRANS-FACTORIAL Multi-Species (XSP1) HepG2 Assay for zebrafish Androgen Receptor (AR) (AID 2283771). The essentials: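 HepG2 cells were transiently transfected with a zebrafish AR-GAL4 reporter system and partially stimulated with 3 nM 6-alpha-fluorotestosterone. Reporter mRNA was measured after 24 h dosing by RT-PCR with capillary electrophoresis, and gain-of-signal was fitted relative to DMSO.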

Test [8] has as its target zebrafish Estrogen Receptor (ESR1), esr1 (gene 259252) (UniProt P57717). The test can be described thus: ATG_zfER1_XSP1: Attagene TRANS-FACTORIAL Multi-Species (XSP1) HepG2 Assay for zebrafish Estrogen Receptor (ESR1) (AID 2283772). The essentials: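 Exogenous chimeric receptor-GAL4 activity is measured in transiently transfected human HepG2 liver cells after 24 h compound exposure. Reporter transcripts are detected by RT-PCR and fluorescent capillary electrophoresis, analysed for signal gain relative to DMSO.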

Test [9] has as its system zebrafish Estrogen Receptor (ESR2B), gene 317733. Briefly: ATG_zfER2b_XSP1: Attagene TRANS-FACTORIAL Multi-Species (XSP1) HepG2 Assay for zebrafish Estrogen Receptor (ESR2B) (AID 2283773). The gist of the method:
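HepG2 cells transiently transfected with multiple GAL4-UAS reporter units expressing chimeric zebrafish ER2b-Gal4; 24 h chemical exposure with 3 nM 6-alpha-fluorotestosterone present. Reporter mRNA measured by RT-PCR and capillary electrophoresis; gain of signal fitted versus DMSO.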

In test [10] the test system is frog Estrogen Receptor (ESR2), gene 100174814. Briefly: ATG_frER2_XSP1: Attagene TRANS-FACTORIAL Multi-Species (XSP1) HepG2 Assay for frog Estrogen Receptor (ESR2) (AID 2283774). The essentials:
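HepG2 cells transiently transfected with GAL4-UAS multiplexed reporter units expressing chimeric NR-Gal4 proteins; reporter mRNA measured 24 h after dosing by RT-PCR, FAM labeling, HpaI digestion and capillary electrophoresis. Gain-of-signal relative to DMSO; 3 nM 6-alpha-fluorotestosterone present.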

A short description of test [11]: ArunA_CellTiter_hNC: Viability Assessment in the ArunA Biomedical's Oris Neural Crest (hNC) Cell Migration Assay (AID 2283752). The gist of the method: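 Human H9-derived neural crest cells plated on Matrigel (60,000/well) with LIF and bFGF, incubated 16 h, then exposed 72 h to chemical in test medium. Viability measured with CellTiter Aqueous One reagent; loss of signal versus DMSO.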

Test [12] in a line: ArunA_CellTiter_hNP: Viability Assessment in the ArunA Biomedical's Oris Neural Crest (hNC) Cell Migration Assay (AID 2283753). The essentials:
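H9-derived hNP1 neuroprogenitors, 60,000/well on Matrigel, cultured 16 h, then 72 h chemical exposure in test medium. Cell titer via CellTiter Aqueous One; positive-direction fit vs DMSO.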

Test [13] in a line: ArunA_Migration_hNC: ArunA Biomedical's Oris Neural Crest (hNC) Cell Migration Assay (AID 2283755). The gist of the method:
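Human H9-derived neural crest stem cells, 60,000/well on Matrigel, 16 h at 37C, then 72 h chemical exposure after seeding-stopper removal. Migration into detection zone read as calcein-AM fluorescence (ex494/em517), relative to DMSO.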

Test [14] is described as follows: ArunA_NOG_NucleusCount: ArunA Biomedical's Neurite Outgrowth (NOG) Assay for Nucleus Count (AID 2283756). The gist of the method:
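Human H9-derived differentiated neurons were exposed for 48 h right after seeding. Hoechst-stained nuclei gated by size and intensity were counted by automated high-content imaging as viable neurons. Loss of signal vs DMSO.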

Test [15] concerns chicken Androgen Receptor (AR), gene 422165. The test can be described thus: ATG_chAR_XSP1: Attagene TRANS-FACTORIAL Multi-Species (XSP1) HepG2 Assay for chicken Androgen Receptor (AR) (AID 2283768). The essentials:
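HepG2 cells transiently transfected with multiplexed GAL4-UAS reporter units expressing chimeric chicken AR-Gal4; 3 nM 6-alpha-fluorotestosterone for partial AR stimulation; 24 h after dosing, reporter mRNA by RT-PCR and capillary electrophoresis, gain-of-signal versus DMSO.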

Test [16] concerns Thyroperoxidase (TPO), gene 445522. Briefly: CCTE_Simmons_GUA_TPO: CCTE's Guaiacol Assay for Thyroperoxidase (TPO) Inhibition, Simmons Lab (AID 2283750). The gist of the method:
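Porcine thyroid microsomes (25 ug) in 200mM potassium phosphate, preincubated 30 s at 37C with compound (8 concentrations, 5 nM–87.5 uM) and 35mM guaiacol; 1mM H2O2 starts reaction. Absorbance change at 450nm over first 80 s; loss of signal versus DMSO, three replicates.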

Sequence of Luciferin 4-monooxygenase (Photinus pyralis) (P08659 whole entry, looked up): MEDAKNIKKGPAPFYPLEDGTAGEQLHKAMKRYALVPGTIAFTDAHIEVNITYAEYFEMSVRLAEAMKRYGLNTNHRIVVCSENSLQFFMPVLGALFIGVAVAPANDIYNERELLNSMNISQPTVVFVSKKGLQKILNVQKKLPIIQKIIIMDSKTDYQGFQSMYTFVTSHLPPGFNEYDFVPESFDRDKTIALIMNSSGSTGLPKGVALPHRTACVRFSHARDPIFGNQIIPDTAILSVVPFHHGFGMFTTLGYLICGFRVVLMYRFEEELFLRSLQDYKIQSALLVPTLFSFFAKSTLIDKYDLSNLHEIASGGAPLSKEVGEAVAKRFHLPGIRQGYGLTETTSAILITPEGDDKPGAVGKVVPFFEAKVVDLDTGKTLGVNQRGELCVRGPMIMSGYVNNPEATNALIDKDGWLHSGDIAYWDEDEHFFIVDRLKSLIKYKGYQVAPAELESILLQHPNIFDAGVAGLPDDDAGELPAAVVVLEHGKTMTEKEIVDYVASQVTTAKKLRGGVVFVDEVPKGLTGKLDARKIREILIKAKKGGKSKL
Sequence of zebrafish Estrogen Receptor (ESR1), esr1 (gene 259252) (P57717 whole entry, looked up, the tested form may be a part): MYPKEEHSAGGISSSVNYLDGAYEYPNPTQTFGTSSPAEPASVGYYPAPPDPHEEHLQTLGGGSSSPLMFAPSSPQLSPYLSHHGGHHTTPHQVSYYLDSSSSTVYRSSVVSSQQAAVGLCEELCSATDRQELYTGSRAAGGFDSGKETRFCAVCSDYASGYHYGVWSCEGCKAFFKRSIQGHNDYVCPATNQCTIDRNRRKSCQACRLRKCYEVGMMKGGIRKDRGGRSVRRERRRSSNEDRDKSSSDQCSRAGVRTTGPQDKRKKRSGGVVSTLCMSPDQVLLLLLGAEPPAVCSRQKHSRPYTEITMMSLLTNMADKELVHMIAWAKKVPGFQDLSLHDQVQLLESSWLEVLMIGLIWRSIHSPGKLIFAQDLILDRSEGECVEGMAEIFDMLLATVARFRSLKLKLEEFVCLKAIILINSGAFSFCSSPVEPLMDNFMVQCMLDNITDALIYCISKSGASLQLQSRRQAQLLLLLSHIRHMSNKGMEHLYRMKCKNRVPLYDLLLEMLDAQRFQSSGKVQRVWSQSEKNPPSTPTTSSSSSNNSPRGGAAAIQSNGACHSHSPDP

For `CCCSP(=O)(OCC)Oc1ccc(Br)cc1Cl` (stereo unspecified), the molecule was called inactive in test [1], in test [2], in [3], in test [4] and in test [5].

`CSc1nc(NC(C)C)nc(NC(C)C)n1`: the AC50 in test [6] is 0.237 µM (active). Moreover, the outcome in test [1], in test [2], in test [4] and in test [5] was inactive.

As for `CCCOCC(=Nc1ccc(Cl)cc1C(F)(F)F)n1ccnc1`, the call in test [1], in test [2], in test [7], in test [8] and in [9] was inactive. In addition, the AC50 in test [3] was 36.8 µM (active); in [10] it was 2.94 µM (active); in test [4], 22.7 µM (active); in [5], 6 µM (active).

`N#CSCSC#N`: the AC50 in test [6] is 14.2 µM (active); in test [2] it was 17.9 µM (active); in [3], 53.8 µM (active); in test [4] it was 7.42 µM (active); in test [5], 7.39 µM (active).

Consider `CN(C)C(=O)Nc1cccc(C(F)(F)F)c1`, for which the outcome in test [6], in [1], in test [2] and in [5] was inactive.

Regarding `CSC1=N[C@@](C)(c2ccccc2)C(=O)N1Nc1ccccc1`, the AC50 in [6] is 29.9 µM (active); in test [2], 37.6 µM (active); in test [4], 31.6 µM (active); in test [5], 18.1 µM (active). Further, in test [3], the molecule was called inactive.

Turning to `O=[N+]([O-])c1cc(C(F)(F)F)c(Cl)c([N+](=O)[O-])c1Nc1ncc(C(F)(F)F)cc1Cl`, the AC50 in [6] is 15.2 µM (active); in [2], 45.7 µM (active); in [4], 8.38 µM (active); in [5], 10.6 µM (active). In addition, the molecule was called inactive in [11], in [12], in [13] and in test [14].

For `CCOP(=S)(OCC)SCCSCC`, the results for the AC50 in test [6], in test [4] and in test [5] were 34.3 µM (active), 78.1 µM (active) and 80.6 µM (active), respectively. The molecule was called inactive in test [2].

For the molecule `C#CC(C)(C)NC(=O)c1cc(Cl)cc(Cl)c1`, the outcome in test [1], in test [2], in test [8] and in test [4] was inactive. The AC50 in test [15] is 26.4 µM (active); in test [9], 52.6 µM (active); in test [10] it was 56.3 µM (active); in test [5], 26.4 µM (active).

Take `CC(C1CC1)C(O)(Cn1cncn1)c1ccc(Cl)cc1` (stereo unspecified): the AC50 is 77.4 µM (active) in test [6], 26.2 µM (active) in test [2], 49.8 µM (active) in test [4] and 49.8 µM (active) in test [5]. The result in [1] was inactive.

For `C#CCC1=C(C)C(OC(=O)C2C(C=C(C)C)C2(C)C)CC1=O` (stereo unspecified), the outcome in [1], in [2] and in test [3] was inactive. Besides, the AC50 in test [9] was 25.3 µM (active); in test [10], 23.4 µM (active); in test [4], 67.2 µM (active); in test [5], 49.8 µM (active).

In the case of `C=C(C)[C@H]1Cc2c(ccc3c2O[C@@H]2COc4cc(OC)c(OC)cc4[C@@H]2C3=O)O1`, the AC50 in test [6] was 0.333 µM (active); in test [2], 0.193 µM (active); in [4] it was 0.284 µM (active); in [5] it was 0.413 µM (active). Besides, the molecule was called inactive in test [3].

With `COP(=O)(NC(C)=O)SC` (stereo unspecified), the molecule was classed as inactive in [1], in [2], in test [16], in test [4] and in [5]. Further, the AC50 in test [3] is 37.5 µM (active).

The values above are taken from PubChem BioAssay (EPA / NIEHS).
